Data: ChEMBL document CHEMBL2218924, “A broad activity screen in support of a chemogenomic map for kinase signalling research and drug discovery” (Biochem J, 2013)

Experiments:
[1] = target: Tyrosine-protein kinase SYK (Homo sapiens) (UniProt P43405); conditions: at 10 µM
[2] = target: T1, Mitogen-activated protein kinase kinase kinase 7 (Homo sapiens) (UniProt O43318); conditions: at 1 µM
T1 sequence (whole entry): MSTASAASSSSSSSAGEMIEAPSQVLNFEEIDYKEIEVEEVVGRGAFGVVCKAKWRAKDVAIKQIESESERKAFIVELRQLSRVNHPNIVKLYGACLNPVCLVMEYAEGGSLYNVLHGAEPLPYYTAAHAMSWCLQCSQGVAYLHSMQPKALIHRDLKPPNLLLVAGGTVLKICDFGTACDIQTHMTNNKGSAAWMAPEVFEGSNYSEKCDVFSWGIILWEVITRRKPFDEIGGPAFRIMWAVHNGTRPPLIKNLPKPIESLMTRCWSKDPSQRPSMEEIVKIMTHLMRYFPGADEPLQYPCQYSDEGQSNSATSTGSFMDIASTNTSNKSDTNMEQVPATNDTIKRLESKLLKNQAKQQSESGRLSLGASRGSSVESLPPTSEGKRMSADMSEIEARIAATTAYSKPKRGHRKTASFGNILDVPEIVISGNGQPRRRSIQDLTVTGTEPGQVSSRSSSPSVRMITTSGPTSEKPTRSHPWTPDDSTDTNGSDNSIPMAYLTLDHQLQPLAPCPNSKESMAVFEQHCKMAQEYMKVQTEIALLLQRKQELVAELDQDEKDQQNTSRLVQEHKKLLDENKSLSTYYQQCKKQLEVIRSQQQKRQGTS

[3] = target: T1, Mitogen-activated protein kinase kinase kinase 7 (Homo sapiens); conditions: at 10 µM
[4] = target: T2, Serine/threonine-protein kinase TAO1 (Homo sapiens) (UniProt Q7L7X3); conditions: at 1 µM
T2 sequence (whole entry): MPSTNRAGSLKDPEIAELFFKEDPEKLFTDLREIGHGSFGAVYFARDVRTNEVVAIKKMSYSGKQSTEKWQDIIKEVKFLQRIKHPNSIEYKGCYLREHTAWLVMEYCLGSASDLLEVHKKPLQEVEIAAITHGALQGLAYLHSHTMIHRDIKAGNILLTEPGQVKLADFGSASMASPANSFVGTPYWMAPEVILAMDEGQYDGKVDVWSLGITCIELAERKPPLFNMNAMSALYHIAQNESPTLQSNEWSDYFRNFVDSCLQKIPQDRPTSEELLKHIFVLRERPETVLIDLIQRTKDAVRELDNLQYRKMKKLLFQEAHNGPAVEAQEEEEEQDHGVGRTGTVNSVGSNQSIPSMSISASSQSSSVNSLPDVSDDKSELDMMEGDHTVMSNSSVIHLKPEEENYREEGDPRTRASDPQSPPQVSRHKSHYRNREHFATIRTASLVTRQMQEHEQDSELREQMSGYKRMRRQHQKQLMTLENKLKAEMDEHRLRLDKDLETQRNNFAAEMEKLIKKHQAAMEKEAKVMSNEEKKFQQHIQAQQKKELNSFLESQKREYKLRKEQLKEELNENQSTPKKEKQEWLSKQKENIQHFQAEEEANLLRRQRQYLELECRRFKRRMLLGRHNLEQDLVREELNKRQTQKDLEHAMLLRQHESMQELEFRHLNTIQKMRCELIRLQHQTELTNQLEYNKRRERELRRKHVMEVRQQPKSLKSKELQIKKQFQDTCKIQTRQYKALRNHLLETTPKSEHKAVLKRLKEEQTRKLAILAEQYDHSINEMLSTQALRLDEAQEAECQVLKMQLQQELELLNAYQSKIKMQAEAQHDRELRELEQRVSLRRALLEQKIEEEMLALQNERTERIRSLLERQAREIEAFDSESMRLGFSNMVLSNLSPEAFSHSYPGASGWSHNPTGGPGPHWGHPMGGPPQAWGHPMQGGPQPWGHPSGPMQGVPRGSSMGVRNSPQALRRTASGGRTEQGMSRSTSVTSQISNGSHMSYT

[5] = target: T2, Serine/threonine-protein kinase TAO1 (Homo sapiens); conditions: at 10 µM
[6] = target: T3, Serine/threonine-protein kinase TAO2 (Homo sapiens) (UniProt Q9UL54); conditions: at 1 µM
T3 sequence (whole entry): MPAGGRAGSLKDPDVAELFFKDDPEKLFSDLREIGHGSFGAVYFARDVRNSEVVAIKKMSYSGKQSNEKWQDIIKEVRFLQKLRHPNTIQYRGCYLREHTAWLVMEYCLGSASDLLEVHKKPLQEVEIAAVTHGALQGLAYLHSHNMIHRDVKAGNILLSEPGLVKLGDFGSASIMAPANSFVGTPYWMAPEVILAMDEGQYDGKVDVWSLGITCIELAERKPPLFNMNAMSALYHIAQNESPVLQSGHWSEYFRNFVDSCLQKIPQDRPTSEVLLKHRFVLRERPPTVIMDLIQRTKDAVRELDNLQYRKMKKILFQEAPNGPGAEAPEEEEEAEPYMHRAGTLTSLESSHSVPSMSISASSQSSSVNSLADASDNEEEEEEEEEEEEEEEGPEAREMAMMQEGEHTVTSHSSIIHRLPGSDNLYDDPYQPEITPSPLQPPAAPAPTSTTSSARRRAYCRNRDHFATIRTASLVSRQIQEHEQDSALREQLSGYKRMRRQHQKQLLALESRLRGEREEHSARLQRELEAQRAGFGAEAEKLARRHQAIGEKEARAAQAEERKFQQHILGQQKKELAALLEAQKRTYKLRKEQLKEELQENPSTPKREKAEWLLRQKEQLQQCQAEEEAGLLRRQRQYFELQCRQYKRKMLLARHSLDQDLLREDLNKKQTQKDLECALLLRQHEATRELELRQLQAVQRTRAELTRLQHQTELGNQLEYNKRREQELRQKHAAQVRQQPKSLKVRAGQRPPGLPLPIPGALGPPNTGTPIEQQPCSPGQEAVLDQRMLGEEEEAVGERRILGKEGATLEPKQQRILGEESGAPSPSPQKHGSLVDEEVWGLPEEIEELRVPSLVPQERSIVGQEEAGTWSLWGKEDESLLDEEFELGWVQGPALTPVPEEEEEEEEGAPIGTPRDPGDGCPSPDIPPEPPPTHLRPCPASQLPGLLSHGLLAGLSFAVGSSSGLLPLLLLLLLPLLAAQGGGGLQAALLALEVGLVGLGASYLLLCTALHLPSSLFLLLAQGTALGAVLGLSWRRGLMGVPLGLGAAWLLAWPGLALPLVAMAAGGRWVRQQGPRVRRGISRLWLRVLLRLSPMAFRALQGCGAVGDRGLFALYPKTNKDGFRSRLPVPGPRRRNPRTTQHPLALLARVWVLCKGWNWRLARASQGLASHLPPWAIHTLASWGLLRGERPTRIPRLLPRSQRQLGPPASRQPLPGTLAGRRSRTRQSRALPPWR

[7] = target: T3, Serine/threonine-protein kinase TAO2 (Homo sapiens); conditions: at 10 µM
[8] = target: T4, Serine/threonine-protein kinase TAO3 (Homo sapiens) (UniProt Q9H2K8); conditions: at 1 µM
T4 sequence (whole entry): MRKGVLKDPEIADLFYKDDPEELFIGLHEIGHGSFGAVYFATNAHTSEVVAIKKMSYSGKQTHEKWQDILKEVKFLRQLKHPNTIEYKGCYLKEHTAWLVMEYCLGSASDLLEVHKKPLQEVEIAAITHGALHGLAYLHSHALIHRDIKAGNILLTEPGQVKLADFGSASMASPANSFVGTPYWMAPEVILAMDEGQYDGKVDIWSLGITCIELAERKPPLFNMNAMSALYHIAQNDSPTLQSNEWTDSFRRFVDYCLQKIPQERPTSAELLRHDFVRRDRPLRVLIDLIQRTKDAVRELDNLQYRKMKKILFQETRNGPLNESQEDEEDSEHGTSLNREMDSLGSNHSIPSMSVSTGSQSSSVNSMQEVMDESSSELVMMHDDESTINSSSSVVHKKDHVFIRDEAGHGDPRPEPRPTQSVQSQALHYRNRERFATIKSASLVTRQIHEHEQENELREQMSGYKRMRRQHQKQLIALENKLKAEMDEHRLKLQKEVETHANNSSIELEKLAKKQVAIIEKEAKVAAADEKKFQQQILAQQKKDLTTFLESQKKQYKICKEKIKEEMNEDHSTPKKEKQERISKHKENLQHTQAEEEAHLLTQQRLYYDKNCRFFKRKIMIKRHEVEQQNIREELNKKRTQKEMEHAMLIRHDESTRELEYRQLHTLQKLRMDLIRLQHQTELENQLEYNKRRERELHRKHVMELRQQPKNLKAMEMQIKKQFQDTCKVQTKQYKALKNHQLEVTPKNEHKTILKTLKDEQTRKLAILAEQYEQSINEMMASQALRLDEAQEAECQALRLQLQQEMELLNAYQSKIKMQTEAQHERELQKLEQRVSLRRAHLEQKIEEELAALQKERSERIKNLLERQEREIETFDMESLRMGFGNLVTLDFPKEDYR

[9] = target: T4, Serine/threonine-protein kinase TAO3 (Homo sapiens); conditions: at 10 µM
[10] = target: T5, Serine/threonine-protein kinase TBK1 (Homo sapiens) (UniProt Q9UHD2); conditions: at 1 µM
T5 sequence (whole entry): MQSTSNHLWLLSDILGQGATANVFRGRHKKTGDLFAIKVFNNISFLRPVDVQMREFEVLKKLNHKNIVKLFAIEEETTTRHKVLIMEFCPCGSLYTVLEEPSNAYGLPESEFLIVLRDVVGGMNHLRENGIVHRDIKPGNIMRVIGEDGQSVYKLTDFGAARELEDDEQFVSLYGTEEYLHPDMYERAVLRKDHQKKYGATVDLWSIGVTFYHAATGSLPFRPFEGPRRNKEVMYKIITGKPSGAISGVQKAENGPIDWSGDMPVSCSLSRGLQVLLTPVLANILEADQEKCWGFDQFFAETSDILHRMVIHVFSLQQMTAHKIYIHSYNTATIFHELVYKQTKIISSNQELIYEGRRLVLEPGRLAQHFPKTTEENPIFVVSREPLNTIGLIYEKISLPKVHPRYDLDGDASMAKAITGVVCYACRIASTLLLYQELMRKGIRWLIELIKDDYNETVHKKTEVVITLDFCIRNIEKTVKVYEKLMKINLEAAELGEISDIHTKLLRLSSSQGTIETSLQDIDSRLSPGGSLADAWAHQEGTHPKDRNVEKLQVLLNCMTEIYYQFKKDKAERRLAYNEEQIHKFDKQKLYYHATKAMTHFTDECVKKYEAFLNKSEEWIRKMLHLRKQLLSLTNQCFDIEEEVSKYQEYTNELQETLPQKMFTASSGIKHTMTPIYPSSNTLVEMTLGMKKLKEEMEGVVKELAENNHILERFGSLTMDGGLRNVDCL

| SMILES | residual activity [1] | residual activity [2] | residual activity [3] | residual activity [4] | residual activity [5] | residual activity [6] | residual activity [7] | residual activity [8] | residual activity [9] | residual activity [10] |
| --- | --- | --- | --- | --- | --- | --- | --- | --- | --- | --- |
| COc1cc2ncnc(Nc3ccc(Oc4ccccc4)cc3)c2cc1OC | 111% | 96% | 95% | 106% | 92% | 110% | 106% | 103% | 91% | 72% |
| COc1ccc(CNc2nc(N(CCO)CCO)nc3c2ncn3C(C)C)cc1 | 114% | 92% | 82% | 96% | 81% | 96% | 95% | 92% | 71% | 69% |
| O=C1NC(=O)/C(=C/c2ccc3c(c2)OC(F)(F)O3)S1 | 73% | 96% | 88% | 100% | 74% | 113% | 105% | 103% | 66% | 80% |
| O=C(Nc1cccc(Nc2nccc(Nc3cccc(C(F)(F)F)c3)n2)c1)C1CC1 | 75% | 105% | 99% | 95% | 56% | 92% | 29% | 104% | 67% | 78% |
| O=C(O)c1ccc2c3c1cccc3c(=O)n1c3ccccc3nc21 | 105% | 89% | 41% | 90% | 56% | 110% | 91% | 91% | 65% | 19% |
| CC(=O)O/N=C1\C(=C2\C(=O)Nc3cc(Br)ccc32)Nc2ccccc21 | 40% | 91% | 85% | 89% | 79% | 81% | 83% | 96% | 86% | 57% |
| CN(C)c1ccc(/C=C2\C(=O)Nc3ccccc32)cc1 | 91% | 100% | 81% | 113% | 90% | 99% | 89% | 100% | 91% | 81% |
| CO[C@H]1C[C@@H]2CC[C@@H](C)[C@@](O)(O2)C(=O)C(=O)N2CCCC[C@H]2C(=O)O[C@H]([C@H](C)C[C@@H]2CC[C@@H](O)[C@H](OC)C2)CC(=O)[C@H](C)/C=C(\C)[C@@H](O)[C@@H](OC)C(=O)[C@H](C)C[C@H](C)/C=C/C=C/C=C/1C | 78% | 89% | 82% | 102% | 87% | 99% | 96% | 97% | 85% | 63% |
| COc1ccc(OC)c2c(=S)c3ccccc3[nH]c12 | 96% | 95% | 81% | 82% | 91% | 90% | 87% | 96% | 90% | 82% |
| COc1cccc(-c2cc(=O)c3ccccc3o2)c1N | 113% | 101% | 98% | 99% | 85% | 112% | 92% | 95% | 87% | 97% |
| COc1cc2ncnc(Nc3ccc(O)c(Br)c3)c2cc1OC | 68% | 81% | 62% | 86% | 48% | 98% | 75% | 82% | 61% | 41% |
| N#C/C(=C(\N)Sc1ccc(N)cc1)c1ccccc1C(F)(F)F | 78% | 101% | 85% | 89% | 99% | 102% | 104% | 99% | 91% | 31% |
| Oc1ccc(-c2nc(-c3ccc(F)cc3)c(-c3ccncc3)[nH]2)cc1 | 100% | 104% | 101% | 102% | 69% | 106% | 68% | 111% | 84% | 110% |
| COc1cc2ncnc(N3CCN(C(=O)Nc4ccc(Oc5ccccc5)cc4)CC3)c2cc1OC | 83% | 85% | 82% | 94% | 78% | 95% | 64% | 85% | 77% | 57% |
| CC(=O)c1ccc(N2CCOCC2)cc1O | 101% | 93% | 90% | 103% | 95% | 92% | 94% | 101% | 91% | 74% |
| O=Nc1c(-c2c(O)[nH]c3ccccc23)[nH]c2ccccc12 | 60% | 64% | 71% | 83% | 39% | 75% | 26% | 85% | 28% | 9% |
| Cc1nc2cc3nc(-c4cccs4)cnc3cc2n1C | 93% | 96% | 100% | 111% | 100% | 113% | 98% | 98% | 95% | 105% |
